PubChem BioAssay AID489025 (Southern Research Specialized Biocontainment Screening …, 2010)
In all, about 2,300 compounds went through this assay and about 790 (34%) were called active. This is one part of the list. Potency and affinity values are given separately. Values without a mark were called inactive. How the calls were made is not given here.

Experiment: THP-1 cell cytotoxicity, dose response, cytotoxicity control for non-replicating M. tuberculosis project (AID 489025)
Conditions: THP-1 cell viability; series mostly up to 40 µM; viability: at the top concentration

Row | Structure (SMILES) | viability [%]
1 | COc1ccccc1C1=Nn2c(nnc2C2CCCCC2)SC1 | 82.8
2 | O=C(Nc1ccc(Cl)cn1)C1COc2ccccc2O1 (stereo not given) | 120
3 | O=c1oc(-c2cccs2)nc2c1cnn2-c1ccccc1 | 114
4 | Cc1ccccc1Cn1cc(NC(=O)c2noc(C(C)C)c2[N+](=O)[O-])cn1 | 124
5 | COc1ccc(CN=C(C#N)C2=C(O)c3ccccc3C2=O)cc1 | 104
6 | CC(C)CN1C(=O)CC(Sc2ccccc2C(=O)O)C1=O (stereo not given) | 105
7 | CC(=O)c1c(C)n(C)c2ccc(OC(=O)c3ccco3)cc12 | 115
8 | Cc1ccc(NC(=O)CCSc2nnc(Cc3ccccc3)o2)cc1 | 99.4
9 | O=C(NCc1ccccc1CN1CCCC1)c1cc2ccccc2o1 | 102
10 | Oc1ccc(Cl)cc1CNCc1ccc(F)cc1 | 87.3
11 | Brc1ccc(-c2ccc(CNCc3ccccn3)o2)cc1 | 87.5
12 | O=c1cc(C(F)(F)F)[nH]c2c(C(F)(F)F)cccc12 | 84.6
13 | CN(C)CCN1C(=O)c2oc3ccccc3c(=O)c2C1c1cccc(Br)c1 (stereo not given) | 99.8
14 | O=C(c1cc2ccccc2o1)N1CCN(Cc2ccccc2)CC1 | 98.5
15 | O=C1CCC(=O)N1CNc1ccc(Oc2ccccc2)cc1 | 108
16 | O=C(Nc1sc2c(c1C(=O)O)CCCC2)c1ccc(F)cc1 | 80.8
17 | COC(=O)CCC(=O)Nc1sc(Cc2ccccc2)c(C)c1C(N)=O | 87.3
18 | O=C(c1ccc([N+](=O)[O-])o1)N1CCc2ccccc2C1 | 75.1
19 | O=C(CCSc1nnc(-c2ccncc2)o1)Nc1ccc(Cl)cc1 | 92.8
20 | CC1(C)CC(=O)c2cc(C(=O)NNc3ccccc3)c(=O)n(-c3ccccc3)c2C1 | 99.1
21 | Cc1c(Cl)cccc1-c1ccc(CNCc2ccccn2)o1 | 72.4
22 | CC(C)(C)CC(=O)NC(=S)NCc1ccco1 | 116
23 | O=C(c1cc(F)ccc1F)C1CCCN(Cc2ccc3nonc3c2)C1 (stereo not given) | 99.4
24 | COCc1[nH]nc2c1C(c1sccc1C)C(C#N)=C(N)O2 (stereo not given) | 105

Row | Structure (SMILES) | viability [%]
25 | CCOC(=O)N1CCC(N2CCCC(C(=O)c3ccc4cc(OC)ccc4c3)C2)CC1 (stereo not given) | 70.4
26 | CCOC(=O)CNCCC(=O)c1ccc(Br)cc1 | 105
27 | O=C(Nc1nccs1)c1ccc2ccccc2c1 | 98.3
28 | O=C(NCc1cccs1)c1ccc([N+](=O)[O-])cc1 | 118
29 | CCOC(=O)c1cc(-c2csc(COc3ccc(Cl)cc3)n2)on1 | 104
30 | CC(C)CCC1=NN(C(=O)c2ccco2)C(O)(C(F)(F)F)C1 (stereo not given) | 92.9
31 | Cc1cc(C(=O)NNc2ccc(Cl)cc2)no1 | 96.8
32 | O=C(NC(=S)NCCc1ccccc1)c1ccccc1 | 110
33 | O=C(OCc1ccccn1)c1ccc(COc2ccccc2Cl)o1 | 84.8
34 | Cc1n[nH]c(C)c1CCNC(=O)C1CCC(=O)N(Cc2ccccc2F)C1 (stereo not given) | 120
35 | C=CCn1c(NC(=O)c2ccccc2)nc2ccccc21 | 90.3
36 | O=C(Nc1nc2ccccc2n1CCN1CCCC1)C1CCCCC1 | 106
37 | Cn1c(CNc2ccccc2O)nc2ccccc21 | 98.4
38 | O=C(Nc1ccc(Cl)cc1)C1CCCC1 | 81.9
39 | CCCCSc1nnc(-c2cc(Br)ccc2N)c(=O)[nH]1 | 99.5
40 | O=C(c1ccc(Br)o1)N1CCC(Cc2ccccc2)CC1 | 79.1
41 | CN1c2ccsc2/C(=N/Nc2ccccc2)CS1(=O)=O | 78
42 | CCc1ccc(N2CCN(CCNC(=O)Nc3ccc(OC)cc3)CC2)cc1 | 86
43 | COC(=O)c1ccc(N2CCN(CCNC(=O)Nc3ccc(OC)cc3)CC2)cc1 | 104
44 | O=C1Nc2cc(C(=O)NCCCN3CCOCC3)ccc2S/C1=C/c1cccc(Cl)c1 | 95.3
45 | O=C1CC(N2CCSCC2)C(=O)N1CCc1ccccc1 (stereo not given) | 110
46 | CCOC(=O)C(=O)Cc1nc2ccccc2s1 | 93
47 | Cc1ccc(-c2nnc(COC(=O)c3cccs3)o2)cc1 | 80.8
48 | O=C(NCCN1C(=O)S/C(=C\c2ccccc2F)C1=O)C1CCN(S(=O)(=O)c2cccs2)CC1 | 121

Row | Structure (SMILES) | viability [%]
49 | O=C(COC(=O)CCN1C(=O)/C(=C\C=C\c2ccccc2)SC1=S)Nc1cc(F)ccc1F | 116
50 | O=C(O)CCCCCN1C(=O)/C(=C\c2ccncc2)SC1=S | 80.8
51 | O=C(COc1ccc2ccccc2c1)N1CCCC1 | 108
52 | CCOC(=O)Cn1cc(C#N)c2ccccc21 | 93.9
53 | CC1CCC/C(=C\Nc2ccc(C(=O)O)c(O)c2)C1=O (stereo not given) | 110
54 | Cc1cccnc1NC(=O)C1COc2ccccc2O1 (stereo not given) | 94.9
55 | N=c1oc2ccccc2cc1C(=O)Nc1ccccc1 | 98.9
56 | Cc1cc(Cl)ccc1N(CC(=O)NCc1ccccc1)S(C)(=O)=O | 107
57 | CC(=O)c1ccc(NC(=O)c2cc(CC(C)C)on2)cc1 | 106
58 | CN(CCS(=O)(=O)c1ccc(Cl)cc1)Cc1cccnc1 | 92.2
59 | O=C(COc1ccc(Br)cc1)N/N=C1/SCC(=O)N1Cc1ccccc1 | 73.2
60 | COC(=O)C(C)Oc1ccc2cc(-c3ccccc3)c(=O)oc2c1 (stereo not given) | 107
61 | O=C(NC(=S)N1CCN(C/C=C/c2ccccc2)CC1)c1ccco1 | 95.4
62 | COc1ccc(NC(=O)C(=O)NNC(=O)C(C)Oc2ccc(Cl)cc2Cl)cc1 (stereo not given) | 82
63 | O=C(Nc1nnc(COc2ccc(Cl)cc2)s1)c1ccco1 | 112
64 | C=CCN(CC=C)C(=O)Cc1ccc(F)cc1 | 99.9
65 | C=C(C)C1Cc2c(C)nn(-c3nc(C)cc(C)n3)c2C1 (stereo not given) | 70.6
66 | CCOC(=O)Cn1c(-c2ccccc2)ccc(C#N)c1=O | 110
67 | O=c1cc(-c2ccccc2Cl)oc2ccc([N+](=O)[O-])c(O)c12 | 75.4
68 | O=C1c2cccc3cc([N+](=O)[O-])cc(c23)C(=O)N1c1ccccc1O | 99.6
69 | NCCNc1ccc([N+](=O)[O-])c2cccnc12 | 94.5
70 | CC(=O)Nc1ccc(OC(=O)c2ccc(Br)c([N+](=O)[O-])c2)cc1 | 84.4
71 | O=[N+]([O-])c1cnc(Nc2ccc(Cl)cn2)c([N+](=O)[O-])c1 | 82.7
72 | Cc1ccc(OC(=O)c2sc3ncn(C)c(=O)c3c2C)cc1 | 107

Row | Structure (SMILES) | viability [%]
73 | CC(C)CN1C(=O)/C(=C(/C#N)C(=O)NC2CCCCC2)c2ccccc21 | 87.7
74 | Cc1ccc(NC(=O)CO/N=C/c2ccccc2C)c(C)c1 | 83.8
75 | COc1cc2[nH]c(Cl)c([N+](=O)[O-])c2cc1OC | 93.2
76 | CCOC(=O)c1csc(COc2ccc(OC)cc2)n1 | 117
77 | O=C(NCc1nnc(SC/C=C/c2ccccc2)o1)c1ccco1 | 104
78 | O=C(CCNc1cccc(Cl)c1)c1ccco1 | 90.1
79 | COC(=O)CCc1nc2c(C#N)c(-c3ccc(Cl)cc3)ccn2n1 | 110
80 | O=C(CC1CCCC1)OCn1nnc2ccccc2c1=O | 113
81 | CCCCCCCCCCn1cc(C(C)=O)c(=O)[nH]c1=O | 96
82 | O=C(N/N=C/c1ccccn1)c1cc([N+](=O)[O-])cc([N+](=O)[O-])c1 | 88.4
83 | O=C(O/N=C/c1ccc2c(c1)OCO2)c1ccc([N+](=O)[O-])cc1 | 106
84 | CCOC(=O)COc1ccc2c(=O)c(-c3ccccc3)coc2c1 | 99.1
85 | COc1ccc2c([N+](=O)[O-])c(N3CCCC3)[nH]c2c1 | 107
86 | CC(C)(C)NCc1cc(Br)ccc1OC1CCCC1 | 85.1
87 | CC(C)(C)c1cc(CN2CCN(CCO)CC2)cc(C(C)(C)C)c1O | 117
88 | CN(C)CCC(=O)N1c2ccccc2Sc2ccc(C(F)(F)F)cc21 | 91.5
89 | O=C(NCC1CCCCC1)c1ccco1 | 124
90 | Brc1c(-c2ccc3c(c2)OCO3)nc2ncccn12 | 95.2
91 | CCn1cc(C(=O)O)c(=O)c2cc(F)c(N3CCN(C(=S)NC(=O)c4ccccc4)CC3)cc21 | 85.6
92 | CCCNC(=O)NC(=O)COc1ccc2oc3ccccc3c2c1 | 102
93 | CC(C)(C)c1ccc(S(=O)(=O)NNC(=O)c2cc3ccccc3[nH]2)cc1 | 81.2
94 | COc1ccc(C(=O)CCS(=O)(=O)c2ccc(C)cc2)cc1OC | 98.5
95 | CCOC(=O)c1csc(NC(=O)COc2ccc(Cl)cc2Cl)n1 | 104
96 | COCCSc1nnc(NC(=O)CCS(=O)(=O)Cc2ccccc2)s1 | 106

Row | Structure (SMILES) | viability [%]
97 | CC(C)Cc1nnc(NC(=O)CCS(=O)(=O)c2ccc(Cl)cc2)s1 | 106
98 | CCOC(=O)c1ccc(-n2c(CCC(=O)O)ccc2-c2cccs2)cc1 | 119
99 | O=C(COC(=O)c1ccccc1)NCc1cccs1 | 107
100 | O=C(COc1ccc2ccccc2c1)Nc1nccs1 | 121
101 | Cc1ccc(OC(=O)c2ccc(Br)o2)cc1 | 86
102 | CC(=O)NCCOC(=O)Nc1sc(=S)n(C)c1C | 111
103 | O=C(CCNc1cccc(Cl)c1)c1cccs1 | 109
104 | NC(=S)n1[nH]c(-c2ccc([N+](=O)[O-])cc2)c(N=Nc2ccc(O)cc2)c1=O | 82.1
105 | Cc1ccc(/C=N/NC(=O)c2ccncc2)o1 | 97.5
106 | Cc1ccccc1-n1c(C)cc(/C=N/NC(=O)c2ccncc2)c1C | 92.3
107 | c1ccc2cc(OCCCn3ccnc3)ccc2c1 | 78
108 | Cc1ccc(OCCCCn2ccnc2)c([N+](=O)[O-])c1 | 78.2
109 | c1ccc(-c2ccccc2OCCCCn2ccnc2)cc1 | 76.9
110 | Cc1cc(OCCCn2ccnc2)ccc1C(C)C | 70.4
111 | Cc1cc(OCc2cc(C(=O)N(C)CCc3cnn(C)c3)no2)cc(C)c1Cl | 81.1
112 | COc1ccc(-c2noc(-c3cc4ccccc4oc3=O)n2)cc1 | 104
113 | CCCOc1ccc(N2CC(C(=O)Nc3ccccn3)CC2=O)cc1 (stereo not given) | 113
114 | O=S(=O)(Nc1nccs1)c1ccc(NCc2cc(Br)cc(Br)c2O)cc1 | 102
115 | COCC(=O)Nc1ccccc1NC(C)=O | 104
116 | S=C(Nc1ccc2c(c1)OCO2)Nc1ccc2c(c1)OCO2 | 90
117 | O=C1CC(Sc2ncccn2)C(=O)N1c1ccccc1C(F)(F)F (stereo not given) | 113
118 | CCOc1c(OC(C)=O)ccc(/C=C2\N=C(SCC)SC2=O)c1[N+](=O)[O-] | 121
119 | Cc1c(C(=O)N(C)C)sc2nc(-c3ccccn3)[nH]c(=O)c12 | 95.8
120 | CCCCOC(=O)c1ccc(NC(=O)C2CCCO2)cc1 (stereo not given) | 81
